Source: PubChem BioAssay (NCATS)
Unmarked numbers belong to inactive results. Results filed as inconclusive are left out. Where a call stands in place of a potency, no number is given. Activity calls are given as the source filed them. Calls follow the shape of the dose curve; as a rule, active = well fitted curve in the direction sought with a large enough effect; inconclusive = small, poorly fitted or top-dose-only effect, or another doubt; inactive = no such curve, though single readings can be large; an effect the other way counts as inactive or inconclusive. Where a SMILES comes first, the peptide text is derived from it. [ ]: non-standard residue; d: D form. dPhe(4-Cl) = N[C@H](Cc1ccc(Cl)cc1)C(=O)O; d2Nal = N[C@H](Cc1ccc2ccccc2c1)C(=O)O; dCit = NC(=O)NCCC[C@@H](N)C(=O)O; d3Pal = N[C@H](Cc1cccnc1)C(=O)O

Experiments:
[1] = molecular target: Phospholipid hydroperoxide glutathione peroxidase GPX4 (Homo sapiens) (UniProt P36969); test: Primary qHTS Assay for Inhibitors of Recombinant Selenoprotein Glutathione Peroxidase 4 (GPX4) (AID 1845192); also: nearly all actives have a fitted effect of over 65% in size
Summary of the method: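 qHTS, GR-coupled: GPX4 200 nM + cpd 30 min RT → GSH 1 mM, NADPH 0.5 mM, GR 100 nM → CHP 0.5 mM start; fluor 340/450 at t0 and t15 min; no-enzyme wells as control.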

[2] = Primary fluorescence-based thiol-reactive (MSTI) qHTS assay for identification of artifact compounds. (AID 1845221); also: nearly all actives have a fitted effect of over 65% in size; also: potency is read from the fitted curve at half-maximal effect;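 as to activity change, negative = thiol reactive: series mostly up to about 54 µM; thiol-reactive compounds lower the probe fluorescence signal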
Summary of the method: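 qHTS titration of compound; 4 uM MSTI, PBS pH 7.4, 2% DMSO; 1 h RT, dark; fluorescence 525/598 nm; normalized to Acetyl-MSTI and MSTI; 4-parameter Hill fit.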

[3] = system: Nanoluciferase (engineered Oplophorus gracilirostris luciferase); test: Primary Nanoluciferase (NLuc) qHTS assay for identification of artifact compounds. (AID 1845222); also: series mostly up to about 54 µM
Summary of the method: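 Luminescence read-out of secreted NLuc in S16 cell conditioned medium (1:55); compounds tested with 15 min RT preincubation, then Nano-Glo substrate 1:100, 5 min. % inhibition vs no-enzyme and DMSO controls, 4-parameter Hill fit.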

[4] = Primary redox qHTS assay for identification of artifact compounds. (AID 1845223); also: potency is read from the fitted curve at half-maximal effect
Summary of the method: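 Redox-cycling detection via DTT (250 uM final) oxidation coupled to Amplex Red (25 uM)/HRP (250 mU/mL) in HBSS. 15 min preincubation plus 30 min after DTT, room temperature. Ex/Em 525/598 nm; 4-parameter Hill fit against DMSO and 10 uM DA3003.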

Sequence of Phospholipid hydroperoxide glutathione peroxidase GPX4 (Homo sapiens) (P36969 whole entry, looked up): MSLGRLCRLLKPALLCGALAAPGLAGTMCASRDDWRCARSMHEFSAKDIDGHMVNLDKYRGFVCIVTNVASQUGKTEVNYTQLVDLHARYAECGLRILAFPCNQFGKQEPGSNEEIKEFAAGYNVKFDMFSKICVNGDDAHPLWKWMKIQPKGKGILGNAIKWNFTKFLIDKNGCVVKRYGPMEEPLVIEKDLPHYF

| SMILES | Potency [1] | Potency [2] | Potency [3] | Potency [4] | activity change, negative = thiol reactive [2] | activity, negative = inhibition [3] | redox activity (% of DA3003) [4] |
| --- | --- | --- | --- | --- | --- | --- | --- |
| Cc1c(C(=O)N2CCOc3ccc(-c4ccc(N)nc4)cc3C2)ccc(S(C)(=O)=O)c1F | inactive | inactive | inactive | inactive |  |  |  |
| Cc1ccccc1NC(=O)Nc1ccc(CC(=O)N(C)[C@@H](CC(C)C)C(=O)NCC[C@H](NC(=O)[C@@H]2CCCN2S(=O)(=O)c2cc(Cl)cc(Cl)c2)C(=O)O)cc1 | inactive | inactive | inactive | inactive |  |  |  |
| O=C(CSc1nc2c(c(=O)n1-c1ccccc1)SCC2)Nc1ccc(-c2ccccc2)cn1 | inactive | inactive | inactive | inactive |  |  |  |
| Cc1[nH]c2ccccc2c1C1=C(NCCc2ccc(F)cc2)C(=O)N(C)C1=O | inactive | 1.5 µM (active) | inactive | inactive |  |  |  |
| CC(C)=CCC[C@](C)(O[C@@H]1O[C@H](CO)[C@@H](O)[C@H](O)[C@H]1O)[C@H]1CC[C@]2(C)[C@@H]1[C@H](O)CC1[C@@]3(C)CC[C@H](O)C(C)(C)C3[C@@H](O[C@@H]3O[C@H](CO)[C@@H](O)[C@H](O)[C@H]3O[C@@H]3OC[C@@H](O)[C@H](O)[C@H]3O)C[C@]12C (stereo partly drawn) | inactive |  |  |  | 136% [at 11.5 µM] | -0.941% [at 11.6 µM] | 12.7% [at 11.5 µM] |
| CN[C@H](CC(C)C)C(=O)N[C@H]1C(=O)N[C@@H](CC(N)=O)C(=O)N[C@H]2C(=O)N[C@H]3C(=O)N[C@H](C(=O)N[C@H](C(=O)O)c4cc(O)cc(O)c4-c4cc3ccc4O)[C@H](O[C@H]3C[C@](C)(N)[C@@H](O)[C@H](C)O3)c3ccc(c(Cl)c3)Oc3cc2cc(c3O[C@@H]2O[C@H](CO)[C@@H](O)[C@H](O)[C@H]2O[C@H]2C[C@](C)(NCc3ccc(-c4ccc(Cl)cc4)cc3)[C@@H](O)[C@H](C)O2)Oc2ccc(cc2Cl)[C@H]1O | inactive | inactive | inactive | inactive |  |  |  |
| CC(NC(=O)CCc1nc2ccccc2c(=O)[nH]1)c1ccccc1 (stereo not drawn) | inactive | inactive | inactive | inactive |  |  |  |
| C[C@@H]1C(=O)O[C@H](C)[C@H]1CC(=O)[C@](C)(O)[C@H]1CC[C@@]2(O)C3=CC(=O)[C@@H]4C[C@@H](O)[C@@H](O)C[C@]4(C)C3CC[C@]12C (stereo partly drawn) | inactive | inactive | inactive | inactive |  |  |  |
| CS(=O)(=O)N(CC(=O)NCC1CC1)c1cc(C(F)(F)F)ccc1Cl | inactive | inactive | inactive | inactive |  |  |  |
| OC/C=C/C=C/[C@H]1Cc2cc(O)cc(O)c2O1 | inactive | 8.44 µM (active) | inactive | 18.9 µM (active) |  |  |  |
| Cc1csc(NC(=O)c2ccc(COc3cccc(Cl)c3)o2)n1 | inactive | inactive | inactive | inactive |  |  |  |
| C#CCN(Cc1cc2c(=O)[nH]c(C)nc2cc1Br)c1ccc(C(=O)NCc2cccnc2)cc1 | inactive | inactive | inactive | inactive |  |  |  |
| Cn1nnc(-c2ccc(-c3ccc(N4C[C@H](CO)OC4=O)cc3F)cn2)n1 | inactive | inactive | inactive | inactive |  |  |  |
| CC1(C)CC[C@]2(C(=O)O)CC[C@]3(C)C(=CCC4[C@@]5(C)CC[C@H](O[C@@H]6O[C@H](C(=O)O)[C@@H](O[C@@H]7OC[C@@H](O)[C@H](O)[C@H]7O)[C@H](O)[C@H]6O)C(C)(C)C5CC[C@]43C)C2C1O (stereo partly drawn) | inactive | inactive | inactive | inactive |  |  |  |
| CC12CCC(OC3OC(CO)C(O)C(OC4OC(CO)C(O)C(O)C4O)C3O)CC1CCC1C2CCC2(C)/C(=C3/COC(=O)C3)CCC12O (stereo not drawn) | inactive | inactive | inactive | inactive |  |  |  |
| CC(=O)N[C@H](Cc1ccc2ccccc2c1)C(=O)N[C@H](Cc1ccc(Cl)cc1)C(=O)N[C@H](Cc1cccnc1)C(=O)N[C@@H](CO)C(=O)N[C@@H](Cc1ccc(O)cc1)C(=O)N[C@H](CCCNC(N)=O)C(=O)N[C@@H](CC(C)C)C(=O)N[C@@H](CCCN=C(N)N)C(=O)N1CCC[C@H]1C(=O)N[C@H](C)C(N)=O (Ac-[d2Nal][dPhe(4-Cl)][d3Pal]SY[dCit]LRP[dA]-NH2) | inactive | inactive | inactive | inactive |  |  |  |
| COc1ccc(C2COc3cc(O)ccc3C2)c(O)c1 (stereo not drawn) | inactive | inactive | inactive | inactive |  |  |  |
| CCN1CCN(Cc2ccc(NC(=O)c3ccc(C)c(/C=C/c4cnc5[nH]ccc5c4OC)c3)cc2C(F)(F)F)CC1 | inactive | inactive | inactive | inactive |  |  |  |
| CN(C)C/C=C/C(=O)Nc1cc2c(Nc3ccc(F)c(Cl)c3)ncnc2cc1OC1CCOC1 (stereo not drawn) | inactive | inactive | inactive | inactive |  |  |  |
| CC(=O)OC1CC2C3(C)CCC(OC(=O)CC(=O)O)C(C)(C)C3CCC2(C)C2(C)CCC(C3(C)CCC(=O)O3)C12 (stereo not drawn) | inactive | inactive | inactive | inactive |  |  |  |
| COC(=O)CC1CC(c2ccc(O)cc2)=NO1 (stereo not drawn) | inactive | inactive | inactive | inactive |  |  |  |
| CN[C@H](C(=O)N[C@H](C(=O)N(C)[C@H](/C=C(\C)C(=O)O)C(C)C)C(C)(C)C)C(C)(C)c1ccccc1 | inactive | inactive | inactive | inactive |  |  |  |
| CC(O)/C=C/C1C(C)C(O[C@@H]2O[C@H](CO)[C@@H](O)[C@H](O)[C@H]2O)C(O)CC1(C)C (stereo partly drawn) | inactive |  | inactive | inactive |  |  |  |
| COC(=O)CC(C)(O)CC(=O)OCc1ccc(O[C@@H]2O[C@H](CO)[C@@H](O)[C@H](O)[C@H]2O)cc1 (stereo partly drawn) | inactive |  | inactive | inactive |  |  |  |
| CCN1CCN(Cc2ccc(NC(=O)c3ccc(C)c(NC(=O)c4cncc(-c5cccs5)c4)c3)cc2C(F)(F)F)CC1 | inactive | inactive | inactive | inactive |  |  |  |
